Results published in PubChem BioAssay (NCATS).
Inconclusive results are not listed. Unmarked numbers belong to inactive results. Activity calls are given as the source filed them. Calls come from the whole dose curve; as a rule, active = well fitted cell-killing curve with a large enough effect; inconclusive = small, poorly fitted or top-dose-only effect, or effect the other way; inactive = no such curve, though single readings can be large or run the other way.

Test: Quantitative High-Throughput drug screen in 47 multiple myeloma cell lines against the NCATS MIPE library collection: OCIMY7_PLB cell viability assay (AID 1918987); note: nearly all actives have a fitted effect of over 65% in size
Settings: OCI-MY7 myeloma viability, CellTiter-Glo ATP, 48 h; series mostly up to 45.8 µM; viability (% of DMSO): at the top concentration
Excerpt: PI: Beverly A. Mock Ph.D.
Laboratory of Cancer Biology and Genetics,
Center for Cancer Research, National Cancer Institute,
National Institute of Health, Bethesda, Maryland
Drug resistance and disease progression are common in multiple myeloma (MM) patients, underscoring the need for new therapeutic combinations. […] We hypothesized that effective combinations would reduce MYC expression and enhance p16 activity. […] These preclinical data identify potentially useful drug combinations for evaluation in drug-resistant MM and reveal potential mechanisms of combined drug sensitivity.
Described herein is the primary MIPE qHTS used to cherrypick compounds. Validated compounds were then further tested for potential synergistic activiy.
[1] Peat TJ, Gaikwad SM, Dubois W, Gyabaah-Kessie N, Zhang S, Gorjifard S, Phyo Z, Andres M, Hughitt VK, Simpson RM, Miller MA, Girvin AT, Taylor A, Williams D, D'Antonio N, Zhang Y, Rajagopalan A, Flietner E, Wilson K, Zhang X, Shinn P, Klumpp-Thomas C, McKnight C, Itkin Z, Chen L, Kazandijian D, Zhang J, Michalowski AM, Simmons JK, Keats J, Thomas CJ, Mock BA. Drug combinations identified by high-throughput screening promote cell cycle transition and upregulate Smad pathways in myeloma. Cancer Lett. 2023 Aug 1;568:216284. doi: 10.1016/j.canlet.2023.216284. Epub 2023 Jun 24. PMID: 37356470; PMCID: PMC10408729.
SEQUENCE No. (e.g., 1, 2, 3, etc.); […] (e.g., Cells, Incubation, Reagent, etc.); VALUE and DESCRIPTION.
1; Cells; 5 uL; white, solid bottom 1536-well Greiner assay plate.
2; Compounds; 23 nL; Kalypsis pin tool (Wako USA) equipped with a 1536-well pin head to transfer to the assay plates.
3; Incubation; 48 hours; 37C incubation.
4; Reagent;5uL; CellTiter Glo (Promega).
5; Detector; 425V; Luminescence; Viewlux PerkinElmer.
NOTES (numbers refer to Sequence numbers above)
1. The cell-based screening methods employed in this study were like those previously published. Briefly, the corresponding myeloma cell lines were screened in 1,536-well plates with 500 cells, 5-uL per well for inhibition of cell viability (assessed by measuring ATP levels with CellTiterGlo).
2. NCATS MIPE 4.0 library of approved and investigational drugs were added using the Kalypsis pin tool. Wells treated with DMSO only for 100% viability and media only for 0% viability were used as controls.
3. The assay plates were covered and incubated for 48 hours in a 37C, 5% CO2 incubator with controlled humidity.
4. After 48 hours, CellTilter-GloTM luminescent substrate mix (Promega) reagent was added to the assay plate and plates we incubated for 5 min at room temperature.
5. Signal was measured as median relative luminescence units on a ViewLux (PerkinElmer) multiplate reader.
[1] Heske CM, Davis MI, Baumgart JT, Wilson K, Gormally MV, Chen L, Zhang X, Ceribelli M, Duveau DY, Guha R, Ferrer M, Arnaldez FI, Ji J, Tran HL, Zhang Y, Mendoza A, Helman LJ, Thomas CJ. Matrix Screen Identifies Synergistic Combination of PARP Inhibitors and Nicotinamide Phosphoribosyltransferase (NAMPT) Inhibitors in Ewing Sarcoma. Clin Cancer Res. 2017 Dec 1;23(23):7301-7311. doi: 10.1158/1078-0432.CCR-17-1121. Epub 2017 Sep 12. PMID: 28899971; PMCID: PMC6636827.
Potency is the fitted concentration of half-maximal effect.

Row | SMILES | Potency | viability (% of DMSO)
1 | C[C@](O)(COc1ccc(C#N)cc1)C(=O)Nc1ccc(C#N)c(C(F)(F)F)c1 | 26.4 µM (active) | –
2 | CCCCCC[C@H]1C(=O)O[C@H](C)[C@H](NC(=O)c2cccc(NC=O)c2O)C(=O)O[C@@H](C)[C@@H]1OC(=O)CC(C)C | 0.187 µM (active) | –
3 | CC[C@H]1C=CC=CC[C@@H](C)[C@H](O)[C@@](C)(O)C(=O)[C@@H](C)[C@H](O)[C@@H](C)C(=O)[C@@H](C)[C@H](O)[C@@H](C)C=CC(=O)O[C@@H]2[C@@H](C)[C@H](CC1)O[C@]1(CC[C@H](C)[C@H](C[C@@H](C)O)O1)[C@H]2C | 0.001 µM (active) | –
4 | C=C[C@@H]1CN2CCC1C[C@@H]2[C@@H](O)c1ccnc2ccccc12 (stereo not given in full) | 7.43 µM (active) | –
5 | CC(C)[C@]12O[C@@H]1[C@@H]1O[C@]13[C@]1(O[C@H]1C[C@@H]1C4=C(CC[C@@]13C)C(=O)OC4)[C@H]2O | – | 3.69%
6 | CC[C@@H]1[C@@H](C)O[C@@](O)([C@@H](C)[C@H](O)[C@H](C)[C@H]2OC(=O)C=CC=C[C@@H](C)[C@@H]([C@@H](C)[C@@H](O)[C@H](C)[C@@]3(O)C[C@H](O[C@H]4C[C@H](O)[C@H](O)[C@H](C)O4)[C@H](CC)[C@@H](C)O3)OC(=O)C=CC=C[C@@H]2C)C[C@H]1O[C@H]1C[C@H](O)[C@H](O)[C@H](C)O1 | 0.662 µM (active) | –
7 | CCOC(=O)Nc1ccc(NCc2ccc(F)cc2)cc1N | 10.5 µM (active) | –
8 | COc1cccc2c1[C@]13CCN(CC4CC4)[C@H](C2)[C@]1(OC)CCC(=O)C3 | – | 142%
9 | CCNC(=O)C[C@@H]1N=C(c2ccc(Cl)cc2)c2cc(OC)ccc2-n2c(C)nnc21 | 2.64 µM (active) | –
10 | Cc1ccccc1-n1c(Cn2cnc3c(N)ncnc32)nc2cccc(C)c2c1=O | 1.32 µM (active) | –
11 | C[C@]12CC[C@H]3[C@@H](CCC4=CC(=O)CC[C@@]43C)[C@H]1CC[C@H]2O | – | 151%
12 | COC1=C[C@@H]2[C@@H]3Cc4ccc(OC)c(O)c4[C@]2(CCN3C)CC1=O | 3.32 µM (active) | –
13 | CC(C)(O)C(=O)Nc1ccc([N+](=O)[O-])c(C(F)(F)F)c1 | 7.43 µM (active) | –
14 | C[C@@H]1CC[C@@]2(OC1)O[C@H]1C[C@H]3[C@@H]4CC=C5C[C@@H](O[C@@H]6O[C@H](CO)[C@@H](O[C@@H]7O[C@@H](C)[C@H](O)[C@@H](O)[C@@H]7O)[C@H](O)[C@@H]6O[C@@H]6O[C@@H](C)[C@H](O)[C@@H](O)[C@@H]6O)CC[C@]5(C)[C@@H]4CC[C@]3(C)[C@@H]1[C@H]2C | 3.32 µM (active) | –
15 | CCc1c(C(=O)C(N)=O)c2c(OCC(=O)O)cccc2n1Cc1ccccc1 | – | 168%
16 | N#C[C@H](O[C@@H]1O[C@H](CO[C@@H]2O[C@H](CO)[C@H](O)[C@H](O)[C@H]2O)[C@H](O)[C@H](O)[C@H]1O)c1ccccc1 | 10.5 µM (active) | –
17 | Cc1[nH]nc2ccc(-c3cncc(OC[C@@H](N)Cc4c[nH]c5ccccc45)c3)cc12 | 0.0264 µM (active) | –
18 | O=c1[nH]c2ccccc2n1C1CCN(Cc2ccc(-c3[nH]c4cc5ncnc5cc4nc3-c3ccccc3)cc2)CC1 | 8.33 µM (active) | –
19 | O=S(=O)(CC1CS1)c1ccc(Oc2ccccc2)cc1 (stereo not given) | 5.26 µM (active) | –
20 | CC1=C(O)C(=O)C=C2C1=CC=C1[C@@]2(C)CC[C@@]2(C)[C@@H]3C[C@](C)(C(=O)O)CC[C@]3(C)CC[C@]12C | 0.296 µM (active) | –

Row | SMILES | Potency | viability (% of DMSO)
21 | Cc1ccccc1-n1c(Cn2ncc3c(N)ncnc32)nc2cccc(C)c2c1=O | 3.32 µM (active) | –
22 | CC(=O)Nc1ccc(OC[C@](C)(O)C(=O)Nc2ccc([N+](=O)[O-])c(C(F)(F)F)c2)cc1 | 10.5 µM (active) | –
23 | O=C(Nc1ccncc1)C(=O)c1cn(Cc2ccc(Cl)cc2)c2ccccc12 | 0.001 µM (active) | –
24 | COc1cc2cc(c1Cl)N(C)C(=O)C[C@H](OC(=O)C(C)C)[C@]1(C)O[C@H]1[C@H](C)[C@@H]1C[C@@](O)(NC(=O)O1)[C@H](OC)C=CC=C(C)C2 | – | 7.03%
25 | COc1cc([C@@H]2c3cc4c(cc3[C@@H](O)C3COC(=O)C32)OCO4)cc(OC)c1O (stereo not given in full) | 0.0526 µM (active) | –
26 | COC[C@H]1OC(=O)c2coc3c2[C@@]1(C)C1=C(C3=O)[C@@H]2CC[C@H](O)[C@@]2(C)C[C@@H]1OC(C)=O | 0.418 µM (active) | –
27 | C[C@H]1CCCC=CC2C[C@H](O)C[C@@H]2[C@H](O)C=CC(=O)O1 (stereo not given in full) | – | 27%
28 | CO[C@H]1CCC(O[C@H]2C[C@H]([C@]3(C)CC[C@]4(C[C@H](O)[C@@H](C)[C@@H]([C@@H](C)C=C(C)C(=O)[C@H](C)C[C@H](C)C(=O)O)O4)O3)O[C@]3(O[C@@H]([C@H]4O[C@@](O)(CO)[C@H](C)C[C@H]4C)C[C@H]3C)[C@H]2C)O[C@H]1C (stereo not given in full) | 0.935 µM (active) | –
29 | CC(=Cc1csc(C)n1)[C@@H]1C[C@H]2O[C@]2(C)CCC[C@H](C)[C@@H](O)[C@@H](C)C(=O)C(C)(C)[C@@H](O)CC(=O)O1 | – | 27.1%
30 | COc1ccc2c(c[n+](C)c3c4cc5c(cc4ccc23)OCO5)c1OC | 2.96 µM (active) | –
31 | C[C@]12Cc3cn[nH]c3C[C@@H]1CC[C@@H]1[C@H]2CC[C@@]2(C)[C@H]1CC[C@]2(C)O | – | 182%
32 | CCN1CCN(C(=O)Cc2ccc(Nc3ncc(F)c(Nc4ccc(C(=O)Nc5ccccc5Cl)cc4)n3)cc2)CC1 | 0.526 µM (active) | –
33 | CCOC(=O)c1cncn1[C@H](C)c1ccccc1 | – | 126%
34 | CC(C)(C)c1cc(C=C(C#N)C#N)cc(Br)c1O | 4.69 µM (active) | –
35 | CCOP(=O)(OCC)C(C)NC(=O)N(CCCl)N=O (stereo not given) | – | 128%
36 | C[C@@]12OC(=O)[C@]1([C@@H](O)[C@@H]1C=CCCC1)NC(=O)[C@H]2CCCl | 0.001 µM (active) | –
37 | C=CCON=C(C[C@H]1O[C@@H]2O[C@]3(C)CC[C@@H]4[C@H](C)CC[C@@H]([C@H]1C)[C@@]24OO3)[C@H]1O[C@@H]2O[C@]3(C)CC[C@H]4[C@H](C)CC[C@@H]([C@@H]1C)[C@@]24OO3 | 0.105 µM (active) | –
38 | Cc1c(C(=O)Nc2cccc(C(F)(F)F)c2)cc(-c2ccccc2)n1CCCN1CCOCC1 | 0.372 µM (active) | –
39 | CC(C)(O)C=CC(=O)[C@](C)(O)[C@H]1[C@H](O)C[C@]2(C)[C@@H]3CC=C4[C@@H](C=C(O)C(=O)C4(C)C)[C@]3(C)C(=O)C[C@@]12C | 0.0235 µM (active) | –
40 | NC1CC1c1ccccc1 (stereo not given) | – | 158%
